In PubChem BioAssay (Tox21):
Values without a mark were called inactive. Records with an inconclusive call do not appear. Where a call stands in place of a potency, no number is given. The source made the active and inactive calls. Calls follow the shape of the dose curve; as a rule, active = well fitted curve in the direction sought with a large enough effect in the repeat runs; inconclusive = weak or mixed curves; inactive = no such curve, though single readings can be large; an effect the other way counts as inactive or inconclusive.

Experiments:
[1] = qHTS RealTime-Glo MT Cell Viability Assay in HepG2 cells - 24 hour (AID 1224867); also: nearly all actives have a fitted effect of over 50% in size
How it was run: (§1)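 Cell number in HepG2 cultures estimated from NanoLuc luminescence generated by metabolic reduction of a prosubstrate by living cells. The homogeneous, nonlytic format allowed repeated reads at 0, 8, 16, 24, 32 and 40 h of compound exposure.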

[2] = qHTS RealTime-Glo MT Cell Viability Assay in HEK293 cells - 32 hour (AID 1224868); also: top concentration of the series differs between compounds; nearly all actives have a fitted effect of over 50% in size
How it was run: (§2)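 Homogeneous bioluminescent viability format in HEK293 cells (600 cells/well). Following 5 h at 37 C/5% CO2, 23 nL compound was pintooled; the signal was measured repeatedly during 40 h incubation.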

[3] = qHTS RealTime-Glo MT Cell Viability Assay in HepG2 cells - 40 hour (AID 1224870); also: nearly all actives have a fitted effect of over 50% in size
How it was run: (§3)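 Real-time viability: cells seeded at 600 per well together with NanoLuc and cell-permeant prosubstrate, compounds added after 5 h incubation. Luminescence tracked at 0, 8, 16, 24, 32 and 40 h of exposure.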

[4] = A CellTox Green Cytotoxicity Assay to monitor cytotoxicity in HEK293 cells - 40 hour (AID 1224871); also: nearly all actives have a fitted effect of over 45% in size
How it was run: (§4)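 Dead-cell fluorescence measured kinetically: asymmetric cyanine dye, HEK293, 600 cells/well, 5 h settle, 23 nL cpd/DMSO, 37 C, reads 0–40 h every 8 h.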

[5] = qHTS RealTime-Glo MT Cell Viability Assay in HEK293 cells - 16 hour (AID 1224872); also: nearly all actives have a fitted effect of over 50% in size; also: potency is read from the fitted curve at half-maximal effect
How it was run: as §2

[6] = qHTS RealTime-Glo MT Cell Viability Assay in HepG2 cells - 8 hour (AID 1224873); also: nearly all actives have a fitted effect of over 55% in size
How it was run: as §3

[7] = qHTS RealTime-Glo MT Cell Viability Assay in HEK293 cells - 40 hour (AID 1224874); conditions: RealTime-Glo luminescence; max response: active compounds read low; also: nearly all actives have a fitted effect of over 50% in size
How it was run: (§5)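 600 HEK293 cells per well, dispensed already mixed with RealTime-Glo MT reagents. Compound dosing came 5 h later. The same wells were read for luminescence at 0, 8, 16, 24, 32 and 40 h of exposure at 37 C.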

[8] = A CellTox Green Cytotoxicity Assay to monitor cytotoxicity in HEK293 cells - 24 hour (AID 1224875); also: series mostly up to about 77 µM; nearly all actives have a fitted effect of over 45% in size
How it was run: as §4

[9] = A CellTox Green Cytotoxicity Assay to monitor cytotoxicity in HepG2 cells - 16 hour (AID 1224876); also: nearly all actives have a fitted effect of over 45% in size
How it was run: (§6)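 First, HepG2 cells (600/well) mixed with reagent were plated; second, after 5 h at 37 C they received compounds via pintool; third, fluorescence was measured at 0 h through 40 h at 8 h intervals.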

[10] = qHTS RealTime-Glo MT Cell Viability Assay in HepG2 cells - 32 hour (AID 1224877); also: nearly all actives have a fitted effect of over 55% in size
How it was run: as §1

[11] = A CellTox Green Cytotoxicity Assay to monitor cytotoxicity in HepG2 cells - 24 hour (AID 1224878); also: nearly all actives have a fitted effect of over 45% in size
How it was run: as §6

[12] = A CellTox Green Cytotoxicity Assay to monitor cytotoxicity in HepG2 cells - 40 hour (AID 1224879); also: nearly all actives have a fitted effect of over 40% in size
How it was run: as §6

[13] = qHTS RealTime-Glo MT Cell Viability Assay in HEK293 cells - 0 hour (AID 1224880)
How it was run: as §5

[14] = A CellTox Green Cytotoxicity Assay to monitor cytotoxicity in HEK293 cells - 32 hour (AID 1224881); also: nearly all actives have a fitted effect of over 40% in size
How it was run: as §4

[15] = A CellTox Green Cytotoxicity Assay to monitor cytotoxicity in HepG2 cells - 32 hour (AID 1224883); also: nearly all actives have a fitted effect of over 50% in size
How it was run: as §6

[16] = A CellTox Green Cytotoxicity Assay to monitor cytotoxicity in HEK293 cells - 8 hour (AID 1224884); also: nearly all actives have a fitted effect of over 35% in size
How it was run: as §4

[17] = qHTS RealTime-Glo MT Cell Viability Assay in HepG2 cells - 16 hour (AID 1224885); also: nearly all actives have a fitted effect of over 50% in size
How it was run: as §1

[18] = A CellTox Green Cytotoxicity Assay to monitor cytotoxicity in HepG2 cells - 0 hour (AID 1224882); also: nearly all actives have a fitted effect of over 35% in size
How it was run: as §6

[19] = A CellTox Green Cytotoxicity Assay to monitor cytotoxicity in HEK293 cells - 0 hour (AID 1224869); also: nearly all actives have a fitted effect of over 50% in size
How it was run: as §4

Structure (SMILES)	outcome [1]	Potency [2]	outcome [3]	Potency [4]	Potency [5]	outcome [6]	max response [7] [%]	Potency [8]	Potency [9]	outcome [10]	Potency [11]	Potency [12]	outcome [13]	Potency [14]	Potency [15]	Potency [16]	outcome [17]	Potency [18]	Potency [19]
O=C(O)c1ccccc1C(=O)Nc1ccc(S(=O)(=O)Nc2nccs2)cc1	inactive	inactive	inactive	inactive	inactive	inactive	-1.33	inactive	inactive	inactive	inactive	inactive	inactive	inactive	inactive	inactive	inactive		
O=S(=O)(O)SSS(=O)(=O)O	inactive	inactive	inactive	inactive	inactive	inactive	4.41	inactive	inactive	inactive	inactive	inactive	inactive	inactive	inactive	inactive	inactive	inactive	
C=COCCOCCOC=C	inactive		inactive	inactive	inactive	inactive	-1.05	inactive	inactive	inactive	inactive	inactive	inactive	inactive	inactive	inactive	inactive	inactive	inactive
CCOC(=O)CCc1ccccc1	inactive	inactive		inactive	inactive	inactive	3.62	inactive	inactive	inactive	inactive	inactive	inactive	inactive	inactive	inactive	inactive		
CCN(Cc1cccc(S(=O)(=O)O)c1)c1ccccc1	inactive		inactive	inactive	inactive	inactive	0.413	inactive	inactive	inactive	inactive	inactive	inactive	inactive	inactive	inactive	inactive	inactive	inactive
CCOC(=O)CCCCCCCCC(=O)OCC	inactive		inactive	inactive	inactive	inactive	5.25		inactive	inactive	inactive	inactive	inactive	inactive	inactive	inactive	inactive	inactive	inactive
CCC1Nc2cc(Cl)c(S(N)(=O)=O)cc2S(=O)(=O)N1 (configuration not stated)	inactive	inactive		inactive	inactive	inactive	-2.14	inactive	inactive	inactive	inactive	inactive	inactive	inactive	inactive	inactive	inactive	inactive	
COc1ccc(N=Nc2cc(C)c(N=Nc3ccc(S(=O)(=O)O)cc3)cc2OC)cc1	inactive	inactive		inactive	inactive	inactive	-2.91	inactive	inactive	inactive	inactive	inactive		inactive	inactive	inactive	inactive	inactive	inactive
CCCCCC1Nc2cc(C(F)(F)F)c(S(N)(=O)=O)cc2S(=O)(=O)N1 (configuration not stated)	inactive	inactive		inactive	inactive	inactive	-1.2		inactive	inactive	inactive	inactive	inactive	inactive	inactive	inactive	inactive		inactive
CCOC(=O)OCC/C(SC(=O)OCC)=C(\C)N(C=O)Cc1cnc(C)nc1N	inactive	inactive	inactive	inactive	inactive	inactive	4.82	inactive	inactive	inactive	inactive	inactive	inactive	inactive	inactive	inactive	inactive		
CCN(CCC#N)c1ccccc1	inactive		inactive	inactive	inactive	inactive	2.36	inactive	inactive	inactive	inactive	inactive	inactive	inactive	inactive	inactive	inactive	inactive	inactive
CC(C)CCCC(C)CC=O (configuration not stated)	inactive		inactive	inactive	inactive	inactive	0.176	inactive	inactive	inactive	inactive	inactive	inactive	inactive	inactive	inactive	inactive	inactive	inactive
CCCCOC(=O)[C@@H](C)Oc1ccc(Oc2ccc(C(F)(F)F)cn2)cc1	inactive		inactive	inactive	31.1 µM (active)	inactive		inactive	inactive	inactive	inactive	inactive	inactive	inactive	inactive	inactive	inactive	inactive	inactive
Nc1cc(C(=O)O)ccc1Cl		inactive	inactive	inactive	inactive	inactive	6.48	inactive	inactive	inactive	inactive	inactive	inactive	inactive	inactive	inactive	inactive	inactive	inactive
